Bioassay records from PubChem BioAssay.
p53ts 32C tox: cytotoxicity in p53ts cells at permissive temperature | H1299-p53A138V at 32C, ATP luminescence viability, 24 h | Potency, µM (series often up to 46.1 µM), hits mostly cytotoxic | hit rate 0.93% among 130,000; further: nearly all actives have a fitted effect of over 55% in size
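H1299-p53 A138V cells (temperature-sensitive p53) exposed 24 h to up to 46 uM compound at 32C, where p53 is wild-type in conformation. Viability read as ATP luminescence and normalised to DMSO and 100 uM tamoxifen. AC50 fitted with the Hill equation.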
Imprint erasure: induces erasure of genomic imprints in mouse ES cells | Potency, µM (titrated, usually from 60.7 µM), usual class: activators | hit rate 0.02% among 110,000 | AID 1948 | mouse ES Peg3-LacZ reporter, beta-gal luminescence, 40 h
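Gelatin-coated wells received 300 freshly trypsinized female ES cells with a Peg3LacZ-Neo reporter on the maternal allele, then incubated 40 hours at 37C. BetaGlo was added for 5 minutes at room temperature before a single luminescence read.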
p53ts 39C kill: p53ts cell cytotoxicity, nonpermissive temperature; Potency, µM (top dose mostly 46.1 µM), usual class: cytotoxic; hit rate 1.5% among 130,000; H1299-p53A138V viability at 39C, ATP luminescence, 24 h; further: nearly all actives have a fitted effect of over 55% in size
A number is an active result; - = inactive; ? = inconclusive; . = no result given; [ ] = another dose, or the depositor's remark. Most compounds without a hit are left out; they make up all but 1.8% or so of the library. The call rests on the fitted dose curve; in most records, active means well fitted curve in the direction sought with a large enough effect; inconclusive means small, poorly fitted or top-dose-only effect, or another doubt; inactive means no such curve, though single readings can be large; an effect the other way counts as inactive or inconclusive.

SMILES | p53ts 32C tox | Imprint erasure | p53ts 39C kill
Cn1c(-c2ccc3c(c2)OCO3)cnc1N | - | - | -
COC(=O)c1ccc(CSc2nnc(N)s2)cc1 | - | - | -
COC(=O)c1cc(=O)c(O)c2c(O)c(O)ccc2c1 | - | - | -
CCCc1nnc(N2C(=O)c3oc4ccc(F)cc4c(=O)c3C2c2ccc(C(=O)OC)cc2)s1 (stereo not drawn) | - | -[10.9 µM] | -
CCOc1ccc(NC(=O)c2sc3nc4c(cc3c2N)CCCCCC4)cc1 | ? | -[10.9 µM] | 12.6µM
CN(C)C(=O)c1c(NC(=O)c2ccco2)sc2c1CCCCC2 | - | . | -
COC(=O)c1cc(-c2cccc(OC)c2)on1 | - | - | -
COCc1cc(=O)n2c(-c3ccc(C)cc3)n[nH]c2n1 | 10µM | - | 10µM
COc1ccc(CNc2ncnc3ccc(-c4ccccc4OC)cc23)c(OC)c1 | - | - | -
c1cncc(-c2nccc(NCc3cccs3)n2)c1 | - | ? | -
CCn1cc(S(=O)(=O)c2ccc(OC)cc2)c(=O)c2cc(F)c(N3CCC(C)CC3)cc21 | - | . | .
Cc1cc(-n2c(SCc3ccccc3F)nc3[nH]ncc3c2=O)ccc1Cl | - | -[10.9 µM] | 15.8µM
O=C(NCC(c1cccnc1)N1CCN(c2ccccc2F)CC1)c1ccc(F)cc1 (stereo not drawn) | - | -[10.9 µM] | -
Cn1c(=O)c2c(-c3ccccc3)n(-c3cccc(C#N)c3)cc2n(C)c1=O | - | -[10.9 µM] | -
CCOC(=O)c1ccc(NC(=O)c2nc(SC(C)C)ncc2Cl)cc1 | - | -[10.9 µM] | -
Cc1cccc(C(=O)Nc2sc3c(c2C(=O)O)CCCC3)c1 | ? | -[10.9 µM] | 13µM
CCCCN(C)CC(O)Cn1cc(/C=C/C(=O)c2ccc(Br)cc2)c2ccccc21 (stereo not drawn) | ? | -[10.9 µM] | ?
COc1ccccc1C(=O)Nc1ccccn1 | 10µM | - | 10µM
O=C(Cc1cc(=O)[nH]c(=O)[nH]1)N1CCC(Cc2ccccc2)CC1 | 10µM | - | ?
CCc1ccc(NC(=O)Cn2ncc3c(C)n(Cc4cccc(Cl)c4)c(C)c3c2=O)cc1 | - | -[10.9 µM] | -
COc1ccc(C2C(=O)c3ccccc3C2=O)cc1 | 10µM | - | 12.6µM
O=C(Cn1cnc2c(oc3ccccc32)c1=O)Nc1ccc(F)cc1F | - | -[10.9 µM] | -
CN1CCN(c2ncnc3ccc(-c4ccccc4C(F)(F)F)cc23)CC1 | - | - | -
Cc1cccc(NC(=O)C2CCN(S(=O)(=O)c3cccc4nsnc34)CC2)c1C | - | -[10.9 µM] | -
Clc1cccc2sc(N3CCCC3)nc12 | - | - | -
SMILES | p53ts 32C tox | Imprint erasure | p53ts 39C kill
Cc1cccc(-c2noc(-c3cc(C(C)C)[nH]n3)n2)c1 | - | -[10.9 µM] | -
COc1cccc(NC(=O)CSc2nc3c(oc4ccccc43)c(=O)n2Cc2ccco2)c1 | ? | -[10.9 µM] | ?
CCN1CCN(c2cc(C)c3cc(NC(=O)/C=C/c4ccc(C)cc4)ccc3n2)CC1 | ? | -[10.9 µM] | 3.2µM
COC(=O)/C=C/S(=O)(=O)c1ccc(NC(C)=O)cc1 | ? | - | ?
COc1cccc(-c2nc(NC3CCNCC3)c3ccccc3n2)c1 | ? | - | 15.8µM
COc1ccc2[nH]c3nc(SC(C)C)nnc3c2c1 | 15.8µM | - | 10µM
Cc1ccccc1NC(=O)CS(=O)(=O)c1cccc2nsnc12 | - | -[10.9 µM] | -
CCN1C(=O)c2ccccc2Sc2ccc(NC(=O)Nc3ccc(C(C)=O)cc3)cc21 | - | -[10.9 µM] | -
COc1ccccc1CC(=O)NCc1ccc2c(c1)OCO2 | - | - | -
CCOC(=O)CSc1nc2c(c(=O)n1-c1ccc(OC)cc1)SCC2 | 1.3µM | - | 1.3µM
FC(F)(F)c1ccccc1-c1cc(NCc2cccnc2)ncn1 | - | - | -
CC(C)c1ccc(C2=CC(c3cccc(Cl)c3)n3c(nc4ccccc43)N2)cc1 (stereo not drawn) | ? | -[10.9 µM] | ?
Nc1nc(Nc2ccccc2)nc2c1ncn2[C@@H]1O[C@@H](CO)[C@H](O)[C@@H]1O | - | . | -
COc1ccc(C(=O)/C=C/c2cn(CC(O)CN3CCCCCC3)c3ccccc23)cc1OC (stereo not drawn) | - | -[10.9 µM] | 12.6µM
COC(=O)c1sc2cccc(F)c2c1S(=O)(=O)Nc1ccc(C)cc1Cl | - | -[10.9 µM] | -
COCCCNC(=O)c1ccc2c(c1)nc1n2CCCCC1 | ? | -[10.9 µM] | 10µM
COc1cccc(CNC(=O)C2CCCN(c3nn4cc(-c5ccc(C)cc5)nc4s3)C2)c1 (stereo not drawn) | - | . | .
Cc1c(C(=O)Nc2ccccc2F)sc2ncnc(N(C)C3CCCCC3)c12 | - | -[10.9 µM] | -
CCSc1ncc(Cl)c(C(=O)N(Cc2ccccc2)Cc2ccco2)n1 | - | -[10.9 µM] | -
Cc1ccc(-c2nc3cc(C(C)C)ccc3o2)cc1NC(=O)c1cc2ccccc2o1 | - | -[10.9 µM] | -
